Only a selection was taken, and hits are over-represented in it overall.
mut p53 react – mutant p53 pathway reactivation; AID 624151; SW480 PUMA-promoter luciferase; activation, % at 9.98 µM; 28,000 compounds, 1.5% hits; in the data active = activation above about 52%
NOMO-1 viab – STK33 inhibitor candidate reducing NOMO-1 cell viability; NOMO-1 AML viability, CellTiter-Glo luminescence, 72 h; inhibition, % (test concentration not listed); 37,000 compounds, 7.5% hits; AID 2330; in the data active = inhibition above about 80%
ID4 binder – ID4 (human) binding; P47928; small molecule microarray, Flag-ID4 binding, fluorescence F/B; calls only; 31,000 compounds, 1.2% hits; call rule not given here;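 also: a binder raises fluorescence above local background on the spot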
STK33 inh – inhibitors of human STK33 kinase; Q9BYT3; inhibition, % at 12.5 µM; 27,000 compounds, 0.44% hits; ADP-Glo luminescence, MBP substrate; AID 2322; in the data active = inhibition above about 20%
Target sequence (Q9BYT3 whole entry, looked up): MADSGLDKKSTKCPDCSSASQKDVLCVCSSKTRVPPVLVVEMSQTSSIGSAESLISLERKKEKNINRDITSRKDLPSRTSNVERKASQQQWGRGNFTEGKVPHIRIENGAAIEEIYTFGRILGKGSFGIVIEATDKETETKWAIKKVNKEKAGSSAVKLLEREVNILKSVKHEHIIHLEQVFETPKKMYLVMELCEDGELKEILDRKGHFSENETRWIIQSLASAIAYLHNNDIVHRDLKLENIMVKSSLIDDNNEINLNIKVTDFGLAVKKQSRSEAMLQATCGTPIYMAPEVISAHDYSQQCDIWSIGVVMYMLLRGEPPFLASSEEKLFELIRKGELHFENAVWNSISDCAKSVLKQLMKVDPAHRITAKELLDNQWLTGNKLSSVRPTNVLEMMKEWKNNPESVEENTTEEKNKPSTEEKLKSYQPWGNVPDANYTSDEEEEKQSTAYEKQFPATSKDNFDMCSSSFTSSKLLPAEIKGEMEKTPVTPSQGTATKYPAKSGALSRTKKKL
A number is an active result; – = inactive; · = not tested or not shown; + = active, no number; ! = a repeat was not active.

SMILES | mut p53 react | NOMO-1 viab | ID4 binder | STK33 inh
O=S(=O)(c1cccc2cccnc12)N1CCN(Cc2ccc(OCCO)cc2)CC1 | · | · | + | –
CCC(=O)N(C)C[C@@H]1Oc2ncc(C#Cc3ccccc3)cc2C(=O)N([C@@H](C)CO)C[C@@H]1C | · | · | – | ·
Oc1c(C(Nc2ccccn2)c2c(F)cccc2Cl)cc(Cl)c2cccnc12 (stereo unspecified) | – | 108 | – | –
C[C@H](CO)N1C[C@H](C)[C@H](CN(C)Cc2ccc(C(F)(F)F)cc2)Oc2ccc(NC(=O)Nc3ccc(F)cc3)cc2CC1=O | · | 113 | · | –
C[C@@H]1CN([C@@H](C)CO)C(=O)Cc2cc(NC(=O)Nc3ccc4c(c3)OCO4)ccc2O[C@@H]1CN(C)Cc1ccc(C(F)(F)F)cc1 | · | 95 | · | ·
CCOc1ccc(OCC)c(S(=O)(=O)NC2CC(C)(C)NC(C)(C)C2)c1 | – | – | – | –
Cc1sc2c(c1C)CN(C(C)(C)C)CN2C(=O)c1ccccc1 | – | – | – | ·
O=S(=O)(c1cccc2c(Cl)cccc12)N1CCCNCC1 | – | 90 | – | –
C[C@@H]1CN([C@@H](C)CO)C(=O)c2cccc(NC(=O)c3ccc(-c4nccs4)cc3)c2O[C@H]1CN(C)CC1CCCCC1 | · | 109 | · | ·
COCCOC(=O)N1C(=O)[C@@]2(c3cc(C#CC4=CCCCC4)ccc31)[C@H](c1ccc(O)cc1)N1[C@H](c3ccccc3)[C@H](c3ccccc3)OC(=O)[C@H]1[C@@H]2C(=O)NC[C@H](O)c1ccccc1 | · | · | – | –
CN(C)c1ccc2c(c1)[C@@H]1C[C@@H](CC(=O)NC3CCCCC3)O[C@@H](CO)[C@@H]1O2 | – | · | – | ·
Cc1c(C(=O)Nc2nnc(SC/C=C/c3ccccc3)s2)oc2ccccc12 | 54 | – | – | –
C[C@H]1CN([C@@H](C)CO)C(=O)Cc2cc(NC(=O)Nc3ccc4c(c3)OCO4)ccc2O[C@H]1CN(C)Cc1ccc(C(F)(F)F)cc1 | · | – | · | –
C=C1C(=O)O[C@@H]2/C=C(/C)[C@H](O)CC(=O)[C@](C)(O)C[C@@H](OC(=O)/C(C)=C/C)[C@@H]12 | – | · | · | –
Cc1nc2cc(NC(=O)NCc3ccco3)ccc2o1 | 58 | – | – | –
O=C1c2ccccc2C(=O)N1CC1CCN(Cc2ccc(OCCO)cc2)CC1 | · | · | – | –
COCCOC(=O)N1C(=O)[C@@]2(c3cc(C#CC4=CCCCC4)ccc31)[C@H](C(=O)NC[C@H](O)c1ccccc1)[C@H]1C(=O)O[C@H](c3ccccc3)[C@H](c3ccccc3)N1[C@@H]2c1ccc(O)cc1 | · | · | – | –
C[C@H]1CN([C@@H](C)CO)C(=O)c2cc(NS(=O)(=O)c3ccccc3)ccc2O[C@@H]1CN(C)C | – | – | – | ·
Cc1ccc(C2=NNC(=O)C(c3cn(CCC#N)c4ccccc34)C2)cc1 (stereo unspecified) | – | – | – | –
COc1ccc(C(=O)COc2cccc(NC(=O)c3ccccc3C)c2)cc1 | – | – | – | –
C=C(C)C(=O)O[C@H]1[C@H]2C(=C)C(=O)O[C@@H]2C[C@@H](C)/C=C/C(=O)[C@](C)(O)[C@@H]1OC(C)=O | · | 118 | · | –
Cc1noc(C)c1S(=O)(=O)N(C)C[C@@H]1OCCCC[C@@H](C)Oc2ccc(NC(=O)CCCN(C)C)cc2C(=O)N([C@@H](C)CO)C[C@H]1C | – | · | – | ·
COc1cccc2cc(C(=O)C3C(=O)C(=O)N(CCCN4CCOCC4)C3c3cccnc3)oc12 (stereo unspecified) | – | – | – | –
Cc1ccc2c(c1)C(=O)C1(O)CCN(c3ccccc3)C1=N2 (stereo unspecified) | – | 109 | – | –
NCCCCCCNS(=O)(=O)c1cccc2ccccc12 | – | 84 | · | –
SMILES | mut p53 react | NOMO-1 viab | ID4 binder | STK33 inh
Cc1ccc(N2C3=C(C(=O)CC(C)(C)C3)C(c3cccs3)C3=C2CC(C)(C)CC3=O)cc1C | · | 117.7 | · | –
C[C@@H]1CN([C@H](C)CO)C(=O)Cc2cc(NC(=O)Nc3ccc(F)cc3)ccc2O[C@H]1CN(C)Cc1ccc(C(F)(F)F)cc1 | · | 116 | · | –
COc1cc2c(cc1O)CCC1C2CC[C@@]2(C)C1CC[C@@H]2O (stereo partly specified) | · | 97.4 | – | –
CCC(C)CCCCCCCCC1CC(=O)NC(CCC(N)=O)C(=O)NC(CC(C)C)C(=O)NC(CC(C)C)C(=O)NC(C(C)C)C(=O)NC(CC(=O)O)C(=O)NC(CC(C)C)C(=O)NC(C(C)C)C(=O)O1 (stereo unspecified) | – | 111 | – | –
C[C@@H]1CN([C@@H](C)CO)C(=O)c2cccc(NS(=O)(=O)c3cccs3)c2O[C@H]1CN(C)C(=O)Nc1ccc2c(c1)OCO2 | · | – | · | ·
Cc1noc(C)c1NC(=O)N(C)C[C@@H]1OCCCC[C@@H](C)Oc2ccc(NS(=O)(=O)c3cn(C)cn3)cc2C(=O)N([C@H](C)CO)C[C@H]1C | – | · | + | ·
